Data taken from PubChem BioAssay (NCI).
This is part of a sample that, as a whole, favours compounds with a hit. Of some 83,000 tested, about 20% had one in any assay.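 Treatment: one concentration, 48 hours, 96-well format. Scoring: percent growth, with anything below 10 considered active.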 Values without a mark were called inactive. Calls of active or inactive are those of the source.

test system: SK-OV-3 ovarian; assay: NCI-60 one-dose screen, 48 h (100 = growth as untreated, 0 = no growth, -100 = all killed); details: 10 µM

Structure (SMILES) | growth
c1ccc(CNc2nc(Nc3ccc(-c4nc5ccccc5[nH]4)cc3)c3cn[nH]c3n2)cc1 | 10.8%
c1ccc(COCC[P+](c2ccccc2)(c2ccccc2)c2ccccc2)cc1 | -0.443% (active)
CCOC(=O)C1=C(Nc2ccc(OC)cc2)C(N)=NC1=N | 34.1%
NC(=O)C1CCCN(Cc2c[nH]c3ccccc23)C1 (stereo not given) | 100%
CC(=O)n1nc(C(=O)OC(C)(C)C)c2cc(F)c(F)cc21 | 114%
CN1/C(=C\C(I)C(I)C2=[N+](C)c3ccccc3C2(C)C)C(C)(C)c2ccccc21 (stereo not given) | -8.39% (active)
N#C/C(=C/c1cc([N+](=O)[O-])ccc1Cl)C(N)=O | 95.5%
CCCCCCCCCCCC(=O)NCCCN(C)C | 95.6%
CCc1nn2c(-c3cc(OC)c(OC)c(OC)c3)c(-c3cc(OC)c(OC)c(OC)c3)nc2s1 | 59.5%
CCN1CCN(c2nc(NNC(=O)c3cccc(OC)c3)nc(N3CCN(C(c4ccccc4)c4ccccc4)CC3)n2)CC1 | 76.1%
CCCCOCCOCCOCc1cc2c(cc1Br)OCO2 | 96.5%
CCCCCCCCCCCCCC[n+]1ccccc1 | -0.0653% (active)
Cc1cc(C)c2nc(C)c(C)[n+]([O-])c2c1 | 85.4%
COc1ccc(NC(=O)c2sc3nc4c(cc3c2N)C(O)CCC4)cc1 (stereo not given) | 112%
CCCCCC(=O)N1c2ccccc2NC2=C(C(=O)CC(c3ccc(OC)c(OC)c3)C2)C1c1ccc(C(F)(F)F)cc1 (stereo not given) | 83.6%
COc1cc(C2C(C#N)=C(c3c[nH]c4ccccc34)Nc3nc(N)[nH]c(=O)c32)cc(OC)c1OC (stereo not given) | 80.6%
COCCOC(=O)NC(=O)Nc1ccc(/C(=N/O)c2ccc(Cl)cc2)cc1 | 4.2% (active)
CCN(CCCNC(=O)Cc1cc(=O)oc2cc(N(C)C)ccc12)CCNc1ccnc2cc(Cl)ccc12 | 116%
CC(C)c1ncc(CO)n1Cc1c(Cl)cccc1Cl | 99.5%

test system: IGROV1 ovarian; assay: as above; details: 10 µM

Structure (SMILES) | growth
O=C1/C(=C/c2ccc(O)cc2)Oc2ccc(Cl)cc21 | -27.4% (active)
COc1cc(C(=O)n2nc(N)c3c(C)cc(C)nc32)cc(OC)c1OC | 86%
C#Cc1ccc(-n2c(/C=C/c3cc(OC)c(OC)c(OC)c3)nc3ncccc3c2=O)cc1 | 56.3%
COC(=O)[C@]12CC[C@@H](C)[C@H](C)[C@@H]1C1=CC[C@@H]3[C@@]4(C)C[C@@H](O)[C@H](O)[C@@](C)(CO)[C@@H]4[C@H](O)C[C@@]3(C)[C@]1(C)CC2 | -19.8% (active)
Oc1ccccc1-c1nnc(Cn2c(Cc3cccc4ccccc34)nc3ccccc32)o1 | 111%
COc1ccc(-c2nc(SCC(=O)c3ccc(Br)cc3)[nH]c(=O)c2C#N)cc1 | 112%
COc1ccc(C2C=C(c3ccc(Cl)c(Cl)c3)N=C3SC(C)=CN32)cc1 (stereo not given) | 86.8%
CCOc1nc(-c2ccccc2)cc2c(O)c(C(=O)NC(C)C)[nH]c(=O)c12 | 65.4%
Nc1cc(O)cc(O)c1 | 100%
COc1c(-c2c3sc(=O)[nH]c3nc3c2c(=O)[nH]n3C(C)C)cc2c(c1OC)OCO2 | 102%
Cc1c(C(=O)N[C@H](CO)Cc2ccccc2)[nH]c2ccc(Cl)cc2c1=O | 106%
COc1cc(Cn2c(-c3ccccc3)c(Cl)c3c2-c2oncc2CC3)cc(OC)c1 | 16.2%
C/C=C\COc1cc(C)c(Cl)cc1Cl | 107%
CCOC(=O)CNC(=O)Nc1ccc(Oc2ccc(NC(=O)NCC(=O)OCC)cc2)cc1 | 102%
c1ccc(CNc2nc(Nc3ccc(-c4nc5ccccc5[nH]4)cc3)c3cn[nH]c3n2)cc1 | 36.2%
c1ccc(COCC[P+](c2ccccc2)(c2ccccc2)c2ccccc2)cc1 | -8.1% (active)
CCOC(=O)C1=C(Nc2ccc(OC)cc2)C(N)=NC1=N | 65%
NC(=O)C1CCCN(Cc2c[nH]c3ccccc23)C1 (stereo not given) | 102%
CC(=O)n1nc(C(=O)OC(C)(C)C)c2cc(F)c(F)cc21 | 97.5%
Cc1cc(Cl)ccc1Nc1nc(C(F)(F)F)ccc1C(=O)N/N=C/c1ccccc1Cl | 21.6%
CN1/C(=C\C(I)C(I)C2=[N+](C)c3ccccc3C2(C)C)C(C)(C)c2ccccc21 (stereo not given) | 25%
